Here are results for 23 compounds from paper PMC4336329 (PLoS ONE, 2015).

Out of some 310,000 compounds screened, about 14,000 (4.5%) showed an effect of 50% or more. Effects have a minus sign here. The list comes from a sample in which strong results are over-represented; it also holds similar structures and randomly drawn compounds.
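Further: peak tail current of the secondary pulse compared with the same well before compound.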

human ether-à-go-go-related gene (hERG) potassium channel, sequence (Q12809 whole entry, looked up): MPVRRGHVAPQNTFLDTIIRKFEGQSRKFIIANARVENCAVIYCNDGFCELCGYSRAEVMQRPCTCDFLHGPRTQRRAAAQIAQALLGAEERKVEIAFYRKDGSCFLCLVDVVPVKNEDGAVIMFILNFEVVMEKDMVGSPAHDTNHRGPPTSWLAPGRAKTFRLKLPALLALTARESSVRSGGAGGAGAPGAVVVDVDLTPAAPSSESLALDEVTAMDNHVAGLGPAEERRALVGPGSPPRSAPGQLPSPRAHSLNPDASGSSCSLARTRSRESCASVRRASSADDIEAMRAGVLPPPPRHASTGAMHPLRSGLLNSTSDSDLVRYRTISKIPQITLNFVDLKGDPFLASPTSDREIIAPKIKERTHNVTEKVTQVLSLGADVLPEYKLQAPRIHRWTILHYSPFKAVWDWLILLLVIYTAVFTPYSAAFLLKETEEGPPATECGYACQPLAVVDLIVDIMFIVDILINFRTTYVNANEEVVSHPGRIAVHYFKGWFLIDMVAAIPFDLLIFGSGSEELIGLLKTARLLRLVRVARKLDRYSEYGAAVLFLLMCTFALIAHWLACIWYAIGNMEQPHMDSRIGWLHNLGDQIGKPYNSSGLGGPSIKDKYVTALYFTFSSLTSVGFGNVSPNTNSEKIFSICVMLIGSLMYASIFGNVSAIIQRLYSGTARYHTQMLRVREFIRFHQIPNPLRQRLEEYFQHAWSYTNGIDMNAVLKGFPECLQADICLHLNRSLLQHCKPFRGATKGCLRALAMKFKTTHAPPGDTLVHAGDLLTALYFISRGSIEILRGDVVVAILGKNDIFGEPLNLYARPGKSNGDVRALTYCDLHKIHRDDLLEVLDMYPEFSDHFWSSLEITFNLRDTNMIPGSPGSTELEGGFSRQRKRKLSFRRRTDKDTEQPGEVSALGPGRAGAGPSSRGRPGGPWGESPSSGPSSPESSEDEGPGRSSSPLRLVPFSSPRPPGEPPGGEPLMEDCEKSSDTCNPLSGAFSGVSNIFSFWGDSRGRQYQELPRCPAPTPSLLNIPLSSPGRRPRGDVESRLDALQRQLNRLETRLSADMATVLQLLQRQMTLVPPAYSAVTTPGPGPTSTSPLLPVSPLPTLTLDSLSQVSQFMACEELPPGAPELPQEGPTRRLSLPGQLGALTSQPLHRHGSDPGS

This test has as its target human ether-à-go-go-related gene (hERG) potassium channel (human, UniProt Q12809). Kind of test: primary screen, population patch clamp on CHO cells stably expressing hERG; higher = less effect of the substance.
In the case of `COc1cccc(CNC(=O)C2CCN(c3ncnc4c3nc3n4CCCCC3)CC2)c1`, the “hERG current change (%, negative = inhibition) at 10uM” value is recorded as 16.7%.
Under `COc1ccc(CC(=O)N2CCN(c3ccccc3)CC2)cc1OC` stands 18.4%; under `COc1ccc(C(NC(=O)c2cccnc2)c2cc(Cl)c3cccnc3c2O)cc1OC` (centres unmarked), 10.5%; under `CC1CCCC(C)N1CCCNC(=O)Cn1c(=O)c2cccn2c2cccnc21` (centres unmarked), 2.77%.
Under `CCC(=O)N1CCN(c2ccnc3cc(Cl)ccc23)CC1` stands -63.6%.
Under `O=C(COc1ccc(Cl)cc1)NC1CC1` stands 5.47%; under `O=C(c1cc(Cl)ccc1Cl)N1CCN(Cc2ccccc2)CC1`, 5.54%; under `O=S(=O)(c1cccc(-c2nnc(-c3cccnc3)o2)c1)N1CCCCC1`, -25%.
With `CC(C)(C)n1cnc2cc(NCc3cccs3)ccc21`, the “hERG current change (%, negative = inhibition) at 10uM” value was determined as -28.2%.
As for `Cc1ccccc1NC(=O)C1CCC(=O)N1` (centres unmarked), the “hERG current change (%, negative = inhibition) at 10uM” value is on record as -0.504%.
Under `Cc1ccc(CCN2C(Nc3ccccc3)=NC[C@@H]2C)cc1` stands -35.9%; under `O=c1cc(CN2CCN(Cc3ccccc3)CC2)c2ccc(O)cc2o1`, -76.8%.
Under `COCCCn1c(Cc2csc(Nc3ccc(F)cc3)n2)nnc1SCC(N)=O` stands -5.91%; under `CCCCCCCN1C(Nc2ccccc2)=NC[C@@H]1Cc1ccccc1`, -83.3%.
The value for `CCC(C)NCCCCOc1cc(C)cc(C(C)C)c1` (centres unmarked) was -54.9%; that for `COCCNC(=S)N1CCC(C(=O)c2ccc3c(c2)OCCO3)CC1` was 32.7%; that for `CCCNC(=O)CSc1nc2ccccc2c(=O)n1CCC` was 3.3%.
Consider `Nc1cc(N)nc(SCC(=O)Nc2ccccc2N2CCOCC2)n1`, for which the “hERG current change (%, negative = inhibition) at 10uM” value is listed as 2.73%.
`O=C(NCCN1CCOCC1)c1ccc2c(c1)N(Cc1ccc(F)cc1)C(=O)c1ccccc1S2(=O)=O`: the “hERG current change (%, negative = inhibition) at 10uM” value is given as 0.647%.
With `CCOC(=O)C1(CCc2ccccc2)CCN(C(=O)C2=C(C)OCCO2)CC1`, the “hERG current change (%, negative = inhibition) at 10uM” value was -15.2%.
The value for `Nc1nc2n(n1)C(c1ccccc1)CC(c1ccc(F)cc1)N2` (centres unmarked) was -10.1%; that for `CCn1c(SCC(=O)Nc2nc(C)c(C)s2)nnc1-c1cccnc1` was -26.2%.
Under `Cc1ccc(C(=O)N2CCN(C)CC2)cc1S(=O)(=O)N1CCCCCC1` stands -25.9%.
